Laboratory results taken from PubChem BioAssay (Tox21).
Unmarked numbers belong to inactive results. Records with an inconclusive call do not appear. Where a call stands in place of a potency, no number is given. Activity calls are given as the source filed them. Unless noted, calls follow the shape of the full dose curve.

Legend:
[1] = Nuclear factor erythroid 2-related factor 2/antioxidant responsive element (Nrf2/ARE) small molecule agonists: qHTS cell viability counter screen in human keratinocytes (AID 1919968; active = well fitted curve in the direction sought with a large enough effect in the repeat runs; an effect the other way counts as inactive or inconclusive; also: nearly all actives have a fitted effect of over 55% in size; also: potency is read from the fitted curve at half-maximal effect)
Procedure, shortened: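 CellTiter-Fluor fluorescence, read 1 h after reagent, gave viability in the same wells as the ARE-luciferase assay. KeratinoSens cells (1,500/well) had 23 h compound exposure at 37 C/5% CO2 following 5 h plating.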

[2] = Nuclear factor erythroid 2-related factor 2/antioxidant responsive element (Nrf2/ARE) small molecule agonists: luciferase reporter gene qHTS assay in human keratinocytes (AID 1919969); also: nearly all actives have a fitted effect of over 35% in size; also: potency is read from the fitted curve at half-maximal effect
[3] = biological target: Gonadotropin-releasing hormone receptor (Homo sapiens) (UniProt P30968); assay: Human gonadotropin-releasing hormone receptor (GnRHR) small molecule agonists, calcium flux assay in GnRHR-HEK293 cells (AID 1920063); also: nearly all actives have a fitted effect of over 35% in size; also: potency is read from the fitted curve at half-maximal effect
Chain of Gonadotropin-releasing hormone receptor (Homo sapiens) (P30968 whole entry, looked up): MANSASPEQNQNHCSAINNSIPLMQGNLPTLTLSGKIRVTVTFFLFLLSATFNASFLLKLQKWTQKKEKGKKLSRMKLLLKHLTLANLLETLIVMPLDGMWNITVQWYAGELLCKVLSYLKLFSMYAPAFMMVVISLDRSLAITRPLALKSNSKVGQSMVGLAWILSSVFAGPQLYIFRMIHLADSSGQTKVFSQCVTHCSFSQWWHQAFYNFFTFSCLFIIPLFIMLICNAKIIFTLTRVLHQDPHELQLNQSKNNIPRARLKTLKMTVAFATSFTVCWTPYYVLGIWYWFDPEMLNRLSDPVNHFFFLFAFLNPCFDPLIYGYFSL
Procedure, shortened: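 Agonist mode: compounds at 15 concentrations, in triplicate, went onto calcium dye-loaded GnRHR-HEK293 cells. Intracellular calcium was then followed as 480/540 nm fluorescence at 1 s intervals over 3 min.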

[4] = biological target: KiSS-1 receptor (Homo sapiens) (UniProt Q969F8); assay: Human kisspeptin (KISS1R) small molecule agonists, calcium flux assay in KISS1R-HEK293 cells (AID 1920064; active = well fitted curve in the direction sought with a large enough effect in the repeat runs; an effect the other way counts as inactive or inconclusive)
Chain of KiSS-1 receptor (Homo sapiens) (Q969F8 whole entry, looked up): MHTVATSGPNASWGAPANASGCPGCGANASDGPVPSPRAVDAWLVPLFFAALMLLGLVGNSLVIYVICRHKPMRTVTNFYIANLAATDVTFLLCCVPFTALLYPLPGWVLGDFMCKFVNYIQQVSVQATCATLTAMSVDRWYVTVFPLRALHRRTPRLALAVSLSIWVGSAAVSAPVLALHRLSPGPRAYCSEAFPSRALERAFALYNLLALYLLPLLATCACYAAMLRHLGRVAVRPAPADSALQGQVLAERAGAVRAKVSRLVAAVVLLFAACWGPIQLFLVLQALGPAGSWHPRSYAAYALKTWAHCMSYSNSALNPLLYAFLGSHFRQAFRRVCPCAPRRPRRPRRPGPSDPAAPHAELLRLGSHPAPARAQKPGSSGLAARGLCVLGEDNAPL
Procedure, shortened: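 Agonist mode: intracellular calcium rise tracked at 1 s intervals over 3 min (480/540 nm) immediately after compound addition to dye-loaded KISS1R-HEK293 stable cells. Each compound tested at 15 concentrations in triplicate.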

[5] = G protein-coupled receptor (GPCR) small molecule agonists, calcium flux assay: HEK293 wild type cell line counter screen (AID 1920065)
Procedure, shortened: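 Calcium flux counter screen: compound added in agonist mode at 15 concentrations in triplicate to dye-loaded parental HEK293 cells. Fluorescence (480/540) read kinetically for 3 min; ATP served as positive control.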

[6] = p53 small molecule agonists, cell-based qHTS assay with human liver microsomes (AID 1963577);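 also: p53 response element beta-lactamase reporter cells with liver microsomes plus NADPH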
Procedure, shortened: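 With metabolic activation: human liver microsomes (0.5 mg/mL final) plus NADPH (0.5 mg/mL final) added alongside compounds to p53RE-bla cells; 16 h 37 C exposure; beta-lactamase read by LiveBLAzer fluorescence.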

[7] = p53 small molecule agonists, cell-based qHTS assay with rat liver microsomes (AID 1963578)
Procedure, shortened: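 Metabolic activation by rat liver microsomes and NADPH, each 0.5 mg/mL final, added right after compounds to p53RE-bla reporter cells (4,000/well, plated 5 h earlier). 16 h at 37 C, then LiveBLAzer substrate for 2 h at room temperature in the dark; fluorescence read-out.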

[8] = p53 small molecule agonists, cell-based qHTS assay: qHTS cell viability counter screen (AID 1963581); also: nearly all actives have a fitted effect of over 45% in size
Procedure, shortened: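 Counter screen read by CellTiter-Glo luminescence (ATP content, 30 min at room temperature), run in the same wells as the beta-lactamase reporter read. HCT-116 p53RE-bla cells saw compounds for 16 h at 37 C.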

[9] = p53 small molecule agonists, cell-based qHTS assay (AID 1963582; active = well fitted activation curve with a large enough effect in the signal ratio in the repeat runs, not every such curve was filed as active; the % refers to the signal ratio)
Procedure, shortened: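 Read-out is beta-lactamase FRET fluorescence after 2 h at room temperature with LiveBLAzer B/G substrate. p53 response element-bla cells were treated 16 h at 37 C with compounds in DMSO, added 5 h after seeding.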

[10] = biological target: 5-hydroxytryptamine receptor 2A (Homo sapiens) (UniProt P28223); assay: 5-hydroxytryptamine receptor 2A (HTR2A) small molecule antagonists, cell-based qHTS assay (AID 1963586); also: nearly all actives have a fitted effect of over 45% in size
Chain of 5-hydroxytryptamine receptor 2A (Homo sapiens) (P28223 whole entry, looked up): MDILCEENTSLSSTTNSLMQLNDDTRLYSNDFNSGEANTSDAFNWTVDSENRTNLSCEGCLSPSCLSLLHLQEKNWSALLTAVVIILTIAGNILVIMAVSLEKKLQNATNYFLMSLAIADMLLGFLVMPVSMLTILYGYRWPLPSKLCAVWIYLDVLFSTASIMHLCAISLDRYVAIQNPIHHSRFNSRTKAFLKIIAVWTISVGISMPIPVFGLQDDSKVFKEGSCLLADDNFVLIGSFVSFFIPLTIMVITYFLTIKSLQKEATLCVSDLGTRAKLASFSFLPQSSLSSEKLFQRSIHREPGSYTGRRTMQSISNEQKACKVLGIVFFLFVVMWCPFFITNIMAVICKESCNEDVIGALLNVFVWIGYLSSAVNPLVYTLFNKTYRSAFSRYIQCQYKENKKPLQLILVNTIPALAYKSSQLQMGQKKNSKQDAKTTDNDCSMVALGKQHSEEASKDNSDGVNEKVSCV
Procedure, shortened: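 CHO cells stably expressing human HTR2A were plated for 18 h at 37 C, then loaded with calcium dye for 1 h. Compounds were preincubated 5 min at room temperature before DOI (4 nM solution) was added. Kinetic fluorescence was read for 3 min.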

[11] = biological target: 5-hydroxytryptamine receptor 2A (Homo sapiens) (UniProt P28223); assay: 5-hydroxytryptamine receptor 2A (HTR2A) small molecule agonists, cell-based qHTS assay (AID 1963587); also: nearly all actives have a fitted effect of over 30% in size; also: potency is read from the fitted curve at half-maximal effect
Procedure, shortened: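 CHO cells stably expressing human HTR2A, plated 18 h, loaded with calcium dye 1 h at 37 C. Agonist mode: compounds added and intracellular calcium fluorescence recorded kinetically for 2 min at 1 sec intervals.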

[12] = biological target: Muscarinic acetylcholine receptor M1 (Homo sapiens) (UniProt P11229); assay: Cholinergic receptor muscarinic 1 (CHRM1) small molecule antagonists, cell-based qHTS assay (AID 1963588); also: nearly all actives have a fitted effect of over 40% in size; also: potency is read from the fitted curve at half-maximal effect
Chain of Muscarinic acetylcholine receptor M1 (Homo sapiens) (P11229 whole entry, looked up): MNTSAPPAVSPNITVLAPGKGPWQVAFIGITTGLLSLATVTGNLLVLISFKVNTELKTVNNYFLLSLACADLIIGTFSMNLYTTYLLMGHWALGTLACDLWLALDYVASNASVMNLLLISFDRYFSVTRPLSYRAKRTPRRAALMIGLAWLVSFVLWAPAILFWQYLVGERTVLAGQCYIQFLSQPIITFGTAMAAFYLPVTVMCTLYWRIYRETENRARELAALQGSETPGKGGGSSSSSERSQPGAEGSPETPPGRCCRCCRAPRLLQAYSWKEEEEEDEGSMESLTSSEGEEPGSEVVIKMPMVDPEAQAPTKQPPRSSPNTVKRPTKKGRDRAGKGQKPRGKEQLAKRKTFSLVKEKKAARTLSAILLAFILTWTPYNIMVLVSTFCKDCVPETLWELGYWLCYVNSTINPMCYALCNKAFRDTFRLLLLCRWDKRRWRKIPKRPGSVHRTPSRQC
Procedure, shortened: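 Compounds were tested at 15 concentrations in three independent runs. Dye-loaded CHRM1-CHO cells were exposed 5 min at room temperature before stimulation by acetylcholine added at 50nM. Intracellular calcium was read kinetically on FDSS for 3 min.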

[13] = biological target: Muscarinic acetylcholine receptor M1 (Homo sapiens) (UniProt P11229); assay: Cholinergic receptor muscarinic 1 (CHRM1) small molecule agonists, cell-based qHTS assay (AID 1963589); also: nearly all actives have a fitted effect of over 35% in size
Procedure, shortened: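 Agonist-mode calcium-flux screen: compounds at 15 concentrations, three independent runs, were pin-transferred onto dye-loaded human CHRM1-CHO cells. Fluorescence was then recorded kinetically every second over minutes.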

[14] = cAMP Responsive Elements (CRE) small molecule agonists, cell-based qHTS assay (AID 1963590)
Procedure, shortened: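 Agonist mode: compound added to CRE-bla HEK 293T cells (2,000/well, 18 h after plating) for 3 h at 37 C/5% CO2. Reporter activity detected via FRET beta-lactamase substrate, 2 h room-temperature loading.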

[15] = cAMP Responsive Elements (CRE) small molecule antagonists, cell-based qHTS assay (AID 1963591; active = well fitted inhibition curve with a large enough effect in the signal ratio in the repeat runs, not every such curve was filed as active; the % refers to the signal ratio)
Procedure, shortened: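 Antagonist mode: compounds are added alongside the adenylyl cyclase activator NKH477 (0.25 uM final) to CRE-bla HEK293T cells for 3 h. LiveBLAzer FRET substrate, 2 h at room temperature, reports bla expression.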

[16] = biological target: Beta-2 adrenergic receptor (Homo sapiens) (UniProt P07550); assay: Adrenergic beta2 receptor (ADRB2) small molecule antagonists, cell-based qHTS assay (AID 1963592); also: series mostly up to about 92 µM; nearly all actives have a fitted effect of over 50% in size
Chain of Beta-2 adrenergic receptor (Homo sapiens) (P07550 whole entry, looked up): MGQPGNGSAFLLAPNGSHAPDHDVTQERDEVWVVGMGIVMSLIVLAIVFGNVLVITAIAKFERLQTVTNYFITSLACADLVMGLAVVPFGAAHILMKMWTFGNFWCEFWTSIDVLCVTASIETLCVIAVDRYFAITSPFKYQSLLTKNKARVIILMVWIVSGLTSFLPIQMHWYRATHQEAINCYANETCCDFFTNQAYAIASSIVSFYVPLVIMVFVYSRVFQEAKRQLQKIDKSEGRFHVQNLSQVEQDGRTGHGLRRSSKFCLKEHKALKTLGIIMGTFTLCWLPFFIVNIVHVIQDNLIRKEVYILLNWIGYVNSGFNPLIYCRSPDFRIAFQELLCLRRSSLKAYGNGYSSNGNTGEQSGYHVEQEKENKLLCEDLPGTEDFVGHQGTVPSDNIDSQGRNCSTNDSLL
Procedure, shortened: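 Assay format: CHO-ADRB2 cells, 18-20hr seeding at 37C/5% CO2, then compound plus 1nM isoproterenol agonist mix for 0.5hr RT. Homogeneous time-resolved fluorescence cAMP detection after 1hr, expressed as 665/615 nm ratio.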

[17] = biological target: D(2) dopamine receptor (Homo sapiens) (UniProt P14416); assay: Dopamine D2 receptor (DRD2) small molecule antagonists, cell-based qHTS assay (AID 1963595; active = well fitted inhibition curve with a large enough effect in the signal ratio in the repeat runs, with a control signal flat; the % refers to the signal ratio; also: potency is read from the fitted curve at half-maximal effect)
Chain of D(2) dopamine receptor (Homo sapiens) (P14416 whole entry, looked up): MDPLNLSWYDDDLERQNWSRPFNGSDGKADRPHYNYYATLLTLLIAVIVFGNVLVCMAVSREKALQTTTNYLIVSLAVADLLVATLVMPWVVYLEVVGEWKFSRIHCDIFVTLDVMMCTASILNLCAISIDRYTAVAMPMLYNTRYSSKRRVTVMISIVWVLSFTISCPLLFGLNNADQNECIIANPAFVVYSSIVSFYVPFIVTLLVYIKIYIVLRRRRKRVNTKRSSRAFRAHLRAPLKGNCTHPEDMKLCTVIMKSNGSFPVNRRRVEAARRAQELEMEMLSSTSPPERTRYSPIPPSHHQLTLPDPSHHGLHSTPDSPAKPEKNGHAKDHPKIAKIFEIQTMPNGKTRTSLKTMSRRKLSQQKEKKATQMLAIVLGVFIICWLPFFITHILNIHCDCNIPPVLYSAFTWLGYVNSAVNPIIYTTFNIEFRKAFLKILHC
Procedure, shortened: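 HEK293 cells stably expressing DRD2, preincubated with 0.1 mM Ro20-1724 and compounds 10 min, were stimulated with 200 nM NKH477 plus 12 nM quinpirole for 30 min at room temperature; cAMP measured by HTRF (665/620 nm).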

[18] = p53 small molecule agonists, cell-based qHTS assay with human liver microsomes: qHTS cell viability counter screen (AID 1963579); also: nearly all actives have a fitted effect of over 45% in size; also: potency is read from the fitted curve at half-maximal effect
Procedure, shortened: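 Metabolic activation used human liver microsomes and NADPH, both 0.5 mg/mL final, over 16 hours at 37 C on p53RE-bla cells (4,000/well). Cytotoxicity measured by CellTiter-Glo luminescence, 30 min at room temperature.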

[19] = biological target: D(2) dopamine receptor (Homo sapiens) (UniProt P14416); assay: Dopamine D2 receptor (DRD2) small molecule agonists, cell-based qHTS assay (AID 1963594); also: nearly all actives have a fitted effect of over 35% in size
Procedure, shortened: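 HEK293 cells stably expressing human DRD2, pre-treated with PDE inhibitor Ro20-1724 (0.1 mM final) and compound 10 min at room temperature, then stimulated with NKH477 (200nM […]) for 30 min. cAMP read by HTRF (665/620 nm).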

[20] = biological target: Beta-2 adrenergic receptor (Homo sapiens) (UniProt P07550); assay: Adrenergic beta2 receptor (ADRB2) small molecule agonists, cell-based qHTS assay (AID 1963593);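 also: CHO cells stably overexpressing human ADRB2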
Procedure, shortened: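 CHO cells stably over-expressing ADRB2 were plated overnight at 37C, then dosed with compounds plus a stimulation mix containing 100uM IBMX and 25uM Ro-20-1724 for 0.5hr at room temperature. cAMP was measured by HTRF competition, 1hr.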

Compound	Potency [1]	Potency [2]	Potency [3]	outcome [4]	outcome [5]	Potency [6]	Potency [7]	Potency [8]	Potency [9]	Potency [10]	Potency [11]	Potency [12]	Potency [13]	Potency [14]	Potency [15]	Potency [16]	Potency [17]	Potency [18]	Potency [19]	Potency [20]
CCCCOCC(C)O (stereo not drawn)	inactive	inactive	inactive	inactive	inactive	inactive	inactive	inactive	inactive	inactive	inactive	inactive	inactive	inactive	inactive	inactive	inactive			
CC(C(=O)O)c1ccc2c(c1)Cc1cccnc1O2 (stereo not drawn)	inactive	inactive	inactive	inactive	inactive	inactive	inactive			inactive	inactive	inactive	inactive			inactive		inactive	inactive	
C=CCOC(=O)/C=C\C(=O)OCC=C	inactive	24.8 µM (active)	inactive	inactive	inactive	inactive	inactive	inactive	inactive	inactive	inactive	inactive	inactive			inactive	inactive		inactive	inactive
Cc1ccccc1C(=O)Nc1ccc(C(=O)N2CCCC(N(C)C)c3ccccc32)cc1 (stereo not drawn)	inactive	inactive	inactive	inactive	inactive	inactive	inactive			inactive	inactive	inactive	inactive			inactive	inactive	inactive	inactive	inactive
CCCCCCCCCCCCN(CCO)CCO	30.5 µM (active)	inactive	30.8 µM (active)	inactive	inactive	inactive	inactive				48.8 µM (active)	11.8 µM (active)	inactive			inactive	inactive	45.6 µM (active)	inactive	
CCCOC(=O)c1ccc(O)cc1	inactive	27.3 µM (active)	inactive	inactive	inactive	inactive	inactive			inactive	inactive	inactive	inactive	inactive	inactive		inactive	inactive	inactive	
CN(C)C(=O)C1(N2CCCCC2)CCN(CC[C@@]2(c3ccc(Cl)c(Cl)c3)CN(C(=O)c3ccccc3)CCO2)CC1	22.7 µM (active)	inactive	inactive	inactive	inactive	inactive	inactive				inactive		inactive			inactive	64.1 µM (active)	inactive		
CCc1ccc(CC)cc1	inactive	inactive	inactive	inactive	inactive	inactive	inactive		inactive	inactive	inactive		inactive	inactive	inactive	inactive	inactive	inactive		inactive
